Results on twelve compounds are retold here after PubChem BioAssay (NCATS).

Structures are written as SMILES. Where “and” joins values, the source holds several entries; their conditions need not be identical. Identical values can stand only once. Records with an inconclusive call do not appear. The source holds several records for some structures; these can differ, active in one and inactive in another. Calls of active or inactive are those of the source. Unless noted, calls come from the whole dose curve; as a rule, active = well fitted curve in the direction sought with a large enough effect; inconclusive = small, poorly fitted or top-dose-only effect, or another doubt; inactive = no such curve, though single readings can be large; an effect the other way counts as inactive or inconclusive.

Experiment [1] concerns the target Guanine nucleotide-binding protein G(i) subunit alpha-1 (Homo sapiens) (UniProt P63096). Description: qHTS Assay for Inhibitors of RGS12 GoLoco Motif Activity (Green Fluorophore) (AID 879).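 Note: negative values mean loss of peptide binding seen as reduced polarization.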 In a few lines: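 Fluorescence polarization assay: 50 nM Gαi1 with 10 nM FITC-labeled RGS12 GoLoco peptide in 10 mM Tris pH 7.5, 150 mM NaCl, 0.1 mM GDP, 0.05% NP40, 10 min at room temperature with compound.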
Background: In qHTS, concentration-response curves come from the screen itself.

The target of experiment [2] is Cytochrome P450 3A4 (Homo sapiens) (UniProt P08684). The experiment can be described thus: qHTS Assay for Activators of Cytochrome P450 3A4 (AID 885). Note: nearly all actives have a fitted effect of over 65% in size. A digest of the protocol: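 Steps: enzyme/substrate mix dispensed; compound added, 10 min RT; NADPH regeneration solution added, 60 min RT; luciferin detection buffer stops reaction; 20 min later luminescence measured.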
Sequence of Cytochrome P450 3A4 (Homo sapiens) (P08684 whole entry, looked up): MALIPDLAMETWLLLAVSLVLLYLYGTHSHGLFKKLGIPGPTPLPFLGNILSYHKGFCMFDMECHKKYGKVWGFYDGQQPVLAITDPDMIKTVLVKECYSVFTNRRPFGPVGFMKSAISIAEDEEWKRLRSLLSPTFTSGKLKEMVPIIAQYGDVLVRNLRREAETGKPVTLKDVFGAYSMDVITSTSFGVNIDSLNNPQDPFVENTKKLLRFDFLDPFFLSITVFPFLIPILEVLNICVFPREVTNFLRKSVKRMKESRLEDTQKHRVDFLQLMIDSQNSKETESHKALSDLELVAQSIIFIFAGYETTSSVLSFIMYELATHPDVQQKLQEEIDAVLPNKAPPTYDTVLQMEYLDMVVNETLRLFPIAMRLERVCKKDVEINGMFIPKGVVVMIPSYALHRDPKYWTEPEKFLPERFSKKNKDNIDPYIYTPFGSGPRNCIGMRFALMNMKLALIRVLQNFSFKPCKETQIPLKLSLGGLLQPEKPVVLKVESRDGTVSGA

The target in experiment [3] is Cytochrome P450 2D6 (Homo sapiens) (UniProt P10635). The experiment can be described thus: qHTS Assay for Inhibitors and Substrates of Cytochrome P450 2D6 (AID 891). Note: nearly all actives have a fitted effect of over 60% in size. Note: potency is the fitted concentration of half-maximal effect. A digest of the protocol:
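Human CYP2D6 (5 nM) with 30 uM Luciferin-ME EGE (at Km) in 100 mM KPO4, compound preincubated 10 min, then NADPH regeneration system for 60 min at room temperature. Luciferin read by luminescence; normalized to 1.43 uM quinidine.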

The target in experiment [4] is Pyruvate kinase (Leishmania mexicana) (UniProt Q27686). The experiment can be described thus: qHTS Validation Assay for Inhibitors of Leishmania Mexicana Pyruvate Kinase (AID 945). In a few lines: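 Eight-point qHTS titrations; enzyme 0.2 nM LmPYK (E451W mutant); substrates 0.5 mM PEP, 0.1 mM ADP; 7 mM MgCl2; 1 h room temperature; PKLight luminescence normalized to neutral control.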
Sequence of Pyruvate kinase (Leishmania mexicana) (Q27686 2-499 E452W): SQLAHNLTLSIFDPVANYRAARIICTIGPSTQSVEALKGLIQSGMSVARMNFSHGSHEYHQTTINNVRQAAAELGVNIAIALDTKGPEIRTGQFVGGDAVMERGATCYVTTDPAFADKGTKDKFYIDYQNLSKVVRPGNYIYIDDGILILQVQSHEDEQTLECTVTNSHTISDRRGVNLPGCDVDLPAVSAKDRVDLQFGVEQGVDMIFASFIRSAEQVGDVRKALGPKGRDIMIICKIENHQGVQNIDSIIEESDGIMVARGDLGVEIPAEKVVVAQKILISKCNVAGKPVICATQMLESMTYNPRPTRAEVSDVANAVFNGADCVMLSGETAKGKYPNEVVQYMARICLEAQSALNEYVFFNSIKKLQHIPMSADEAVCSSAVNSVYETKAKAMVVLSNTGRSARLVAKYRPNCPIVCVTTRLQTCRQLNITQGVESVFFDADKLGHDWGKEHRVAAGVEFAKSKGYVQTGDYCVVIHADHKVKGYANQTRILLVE

Experiment [5] has as its target Pyruvate kinase PKM (Homo sapiens) (UniProt P14618). The experiment can be described thus: qHTS Assay for Activators of Human Muscle Pyruvate Kinase (AID 954; active = well fitted curve in the direction sought with a large enough effect, not every such curve was filed as active). A digest of the protocol: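 Reaction: 0.1 nM purified PKM2 with 0.5 mM phosphoenolpyruvate and 0.1 mM ADP, room temperature, 1 h. Readout: luciferase-based ATP luminescence after stop reagent. Activators judged against a 0.3 nM enzyme column.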

Experiment [6] deals with Cytochrome P450 3A4 (Homo sapiens) (UniProt P08684). Description: qHTS Assay for Inhibitors and Substrates of Cytochrome P450 3A4 (AID 884). Note: nearly all actives have a fitted effect of over 50% in size. Note: potency is the fitted concentration of half-maximal effect. A digest of the protocol: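 20 nM human CYP3A4 with 25 uM Luciferin-PPXE (at KM) in 200 mM KPO4, preincubated 10 min with compound; NADPH regeneration started a 60 min RT reaction. Luciferin detected by luminescence, normalized to 57 uM ketoconazole as full inhibition.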

In experiment [7] the target is Cytochrome P450 2C19 (Homo sapiens) (UniProt P33261). The experiment can be described thus: qHTS Assay for Inhibitors and Substrates of Cytochrome P450 2C19 (AID 899). Note: nearly all actives have a fitted effect of over 60% in size. Note: potency is the fitted concentration of half-maximal effect. A digest of the protocol:
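Luminescence readout of luciferin formed from 10uM Luciferin-H EGE (KM level) by 5 nM CYP2C19 in 50mM KPO4. 60 min NADPH-driven reaction at 37C after 10 min compound preincubation; data scaled to 57uM ketoconazole inhibition.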

Experiment [8] deals with Muscarinic acetylcholine receptor M1 (Rattus norvegicus) (UniProt P08482). Description: qHTS Assay for Antagonists of Acetylcholine Muscarinic M1 Receptor: Kinetic Measurement of Intracellular Calcium Response (AID 943).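 Note: Fluo-4 calcium signal as peak divided by basal fluorescence over 4 min; series mostly up to about 35 µM; nearly all actives have a fitted effect of over 75% in size.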 In a few lines: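 Rat M1-CHO cells, 2000/well, overnight → Fluo-4 no-wash dye with probenecid, 1 h 37C → compound 10 min, room temp → basal read 6 s → carbachol EC80 (100 nM) → 4 min kinetic read; peak/basal.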
Sequence of Muscarinic acetylcholine receptor M1 (Rattus norvegicus) (P08482 whole entry, looked up): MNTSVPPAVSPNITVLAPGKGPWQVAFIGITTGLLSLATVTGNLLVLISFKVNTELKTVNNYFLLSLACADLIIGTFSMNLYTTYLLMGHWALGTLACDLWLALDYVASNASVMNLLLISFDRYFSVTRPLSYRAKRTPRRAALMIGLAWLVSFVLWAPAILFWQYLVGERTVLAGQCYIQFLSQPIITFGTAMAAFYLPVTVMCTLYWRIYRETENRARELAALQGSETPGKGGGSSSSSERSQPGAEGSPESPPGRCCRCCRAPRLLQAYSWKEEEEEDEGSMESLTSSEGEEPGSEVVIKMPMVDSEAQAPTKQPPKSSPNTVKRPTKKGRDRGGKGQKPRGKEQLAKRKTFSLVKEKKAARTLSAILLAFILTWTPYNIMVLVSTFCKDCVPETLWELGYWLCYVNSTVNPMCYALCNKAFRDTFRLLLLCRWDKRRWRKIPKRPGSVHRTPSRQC

Experiment [9] has the same target. The experiment can be described thus: qHTS Assay for Antagonists of Acetylcholine Muscarinic M1 Receptor: Measurement of IP-One Response (AID 944). Note: nearly all actives have a fitted effect of over 75% in size. In a few lines:
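M1-CHO (rat), 2000 cells/well, overnight recovery; cpd 10 min; carbachol EC80 (200 nM), 30 min, HEPES buffer + 50 mM LiCl pH 7.4; IP-One HTRF, Ex 337, Em 620/665 nm.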

The nature of experiment [10]: qHTS Assay for Identification of Small Molecule Antagonists for NFkB Signaling Pathway (AID 895; active = well fitted inhibition curve with a large enough effect in the signal ratio, with a control signal flat, not every such curve was filed as active; the % refers to the signal ratio; note: potency is the fitted concentration of half-maximal effect). A digest of the protocol:
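Beta-lactamase reporter read-out (460 and 530 nm emission ratio, 405 nm excitation, 2 hrs substrate loading RT) after 5 hr stimulation with 10 pM TNF alpha in compound-treated NFkB-bla ME-180 cells in low-serum medium.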

Experiment [11] is described as follows: Confirmation and Secondary Assay for Modulators of Hemoglobin Beta Chain Splicing at IVS2 654 locus (AID 910).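 Note: HeLa cells stably carrying EGFP split by mutant beta-globin IVS2-654 intron; per-well total GFP intensity by laser scanning cytometry after 2-day treatment.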 In a few lines: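 Readout: per-well total peak green fluorescence (488 nm ex, 500–520 nm em) from objects 5–250 µm, reflecting correct splicing of an EGFP-654 reporter. Compounds were applied for 2 days at 37 °C to overnight-plated HeLa EGFP-654 cells; controls were DMSO and 500 nM IVS2-654 PNA.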

Experiment [12] can be described thus: qHTS Assay for Identification of Small Molecule Agonists for Thrombopoietin (TPO) Signaling Pathway (AID 917). Note: potency is the fitted concentration of half-maximal effect. In a few lines:
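Murine Ba/F3 cells stably expressing human TPO receptor and a Glycoprotein IIb promoter–luciferase reporter were IL-3-starved overnight, then treated with compounds plus TPO (26 pM final, its EC50) for 24 hrs at 37 C; luminescence was read.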

A short description of experiment [13]: Confirmation and Secondary Assay for Modulators of Hemoglobin Beta Chain Splicing at IVS2 705 locus (AID 930).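 Note: HeLa cells stably expressing the EGFP-705 splicing reporter; GFP fluorescence per well restored by corrected splicing of the IVS2-705 intron in EGFP; series mostly up to about 46 µM.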 A digest of the protocol: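 HeLa IVS2-705 EGFP reporter cells, 500/well, compound 2 d at 37C; correct splicing yields fluorescent EGFP. Control: 500 nM antisense PNA. Read-out: total peak GFP intensity.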
Experiment [14] has as its target Pyruvate kinase PKM (Homo sapiens) (UniProt P14618). Description: qHTS Assay for Inhibitors of Human Muscle Pyruvate Kinase (AID 958). Particulars: purified human PKM enzyme activity. In a few lines:
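ATP production by PKM2 detected via luciferase luminescence after 1 h room-temperature reaction (0.1 nM enzyme, PEP at Km 0.5 mM, ADP 0.1 mM, pH 7.2 imidazole buffer). Inhibition scaled to no-enzyme control; activation referenced to 0.3 nM enzyme wells.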

Experiment [15] can be described thus: qHTS Assay for Identification of Small Molecule Antagonists for Thrombopoietin (TPO) Signaling Pathway (AID 918). Note: potency is the fitted concentration of half-maximal effect; nearly all actives have a fitted effect of over 60% in size. Particulars: TPO-dependent cell signaling reporter, antagonist mode. A digest of the protocol:
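Ba/F3 (murine, hTPO-R, GPIIb-luc reporter); overnight IL-3 withdrawal; cpd + TPO 26 pM final (EC50); 24 h 37 C/5% CO2; Steadylite luminescence after 10 min RT.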

Sequence of Pyruvate kinase PKM (Homo sapiens) (P14618 whole entry, looked up): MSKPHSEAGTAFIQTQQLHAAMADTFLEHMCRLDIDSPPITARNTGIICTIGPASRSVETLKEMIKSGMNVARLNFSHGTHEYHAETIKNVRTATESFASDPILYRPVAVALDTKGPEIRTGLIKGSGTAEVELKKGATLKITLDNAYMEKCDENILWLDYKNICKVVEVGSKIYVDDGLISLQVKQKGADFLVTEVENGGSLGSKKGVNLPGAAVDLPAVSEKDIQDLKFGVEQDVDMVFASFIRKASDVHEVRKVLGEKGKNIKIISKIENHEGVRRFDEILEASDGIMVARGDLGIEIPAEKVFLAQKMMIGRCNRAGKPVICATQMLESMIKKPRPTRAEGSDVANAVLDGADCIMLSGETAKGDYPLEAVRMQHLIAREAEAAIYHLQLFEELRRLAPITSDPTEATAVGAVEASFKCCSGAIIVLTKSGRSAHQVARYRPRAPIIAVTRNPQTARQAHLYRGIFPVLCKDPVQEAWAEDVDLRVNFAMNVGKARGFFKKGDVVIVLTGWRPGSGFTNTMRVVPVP
Sequence of Cytochrome P450 2C19 (Homo sapiens) (P33261 whole entry, looked up): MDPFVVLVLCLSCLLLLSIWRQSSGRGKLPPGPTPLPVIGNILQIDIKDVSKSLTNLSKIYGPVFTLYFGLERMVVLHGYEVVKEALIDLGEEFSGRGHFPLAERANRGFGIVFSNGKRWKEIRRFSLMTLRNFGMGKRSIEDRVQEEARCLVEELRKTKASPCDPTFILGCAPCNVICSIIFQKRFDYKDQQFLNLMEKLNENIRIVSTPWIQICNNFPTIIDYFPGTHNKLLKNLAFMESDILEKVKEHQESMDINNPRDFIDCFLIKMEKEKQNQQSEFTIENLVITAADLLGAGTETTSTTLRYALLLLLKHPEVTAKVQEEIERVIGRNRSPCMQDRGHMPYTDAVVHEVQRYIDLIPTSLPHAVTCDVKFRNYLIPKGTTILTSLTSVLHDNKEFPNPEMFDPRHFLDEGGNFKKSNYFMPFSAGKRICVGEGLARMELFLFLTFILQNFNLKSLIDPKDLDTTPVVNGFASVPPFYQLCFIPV
Sequence of Cytochrome P450 2D6 (Homo sapiens) (P10635 whole entry, looked up): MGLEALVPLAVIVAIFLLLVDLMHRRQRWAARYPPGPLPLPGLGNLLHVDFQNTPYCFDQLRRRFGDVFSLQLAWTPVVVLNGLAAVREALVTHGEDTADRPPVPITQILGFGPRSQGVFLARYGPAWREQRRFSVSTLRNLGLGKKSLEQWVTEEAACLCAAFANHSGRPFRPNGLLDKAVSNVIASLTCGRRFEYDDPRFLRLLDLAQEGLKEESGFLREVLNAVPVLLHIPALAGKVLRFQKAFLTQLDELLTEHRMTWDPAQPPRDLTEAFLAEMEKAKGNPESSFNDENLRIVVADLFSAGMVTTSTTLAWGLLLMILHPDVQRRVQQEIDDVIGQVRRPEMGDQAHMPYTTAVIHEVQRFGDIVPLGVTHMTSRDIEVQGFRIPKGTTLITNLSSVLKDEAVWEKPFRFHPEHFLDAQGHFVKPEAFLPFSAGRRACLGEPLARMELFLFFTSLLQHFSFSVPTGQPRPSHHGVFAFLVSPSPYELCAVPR
Sequence of Guanine nucleotide-binding protein G(i) subunit alpha-1 (Homo sapiens) (P63096 whole entry, looked up): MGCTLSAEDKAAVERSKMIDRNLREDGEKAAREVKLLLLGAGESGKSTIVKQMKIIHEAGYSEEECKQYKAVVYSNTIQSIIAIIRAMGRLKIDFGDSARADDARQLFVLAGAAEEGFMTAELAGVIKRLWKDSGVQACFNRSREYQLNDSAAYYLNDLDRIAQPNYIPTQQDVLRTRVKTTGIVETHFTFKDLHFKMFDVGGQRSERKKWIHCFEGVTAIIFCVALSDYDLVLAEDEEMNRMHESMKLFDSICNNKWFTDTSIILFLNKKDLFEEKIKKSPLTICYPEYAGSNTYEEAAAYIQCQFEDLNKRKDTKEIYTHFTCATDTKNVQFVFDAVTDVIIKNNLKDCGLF

As to `CC1(C)C(=O)N(CCN2CCC(C(=O)c3ccc(F)cc3)CC2)c2ccccc21`, the call in [1], in experiment [2] and in experiment [5] was inactive. The Potency in [3] is 1.26 µM (active). The Potency entry in experiment [4] is “inactive”.
As for `O=C1c2ccccc2-c2n[nH]c3cccc1c23`, the Potency in experiment [6] was 3.98 µM (active); in [3], “inactive and 398 nM (active)”. Also, the call in experiment [2] and in experiment [5] was inactive. Besides, the Potency entry in [7], in [8], in experiment [9] and in [4] was “inactive” in each case.
As for `NNc1nncc2ccccc12`, the result in experiment [1], in [2] and in [5] was inactive. The Potency result in [10], in experiment [11] and in experiment [13] was “inactive” in each case. Moreover, the values for the Potency in [12] and in experiment [14] were 39.8 nM (active) and 7.94 µM (active), respectively.
With `CC1(C)NC(=O)N(c2ccc([N+](=O)[O-])c(C(F)(F)F)c2)C1=O`, the result in [1], in experiment [2] and in experiment [5] was inactive. Besides, the Potency entry in [3], in experiment [11], in experiment [12], in experiment [13] and in experiment [4] was “inactive” each time. Further, in experiment [7], the Potency was 7.94 µM (active) and 126 nM (active) and 251 nM (active).
Regarding `Nc1nc(OCc2ccccc2)c2[nH]cnc2n1`, the call in experiment [1] and in [5] was inactive. The Potency entry in experiment [12], in experiment [8], in experiment [9] and in experiment [4] was “inactive” throughout.
Take `O=C1NC(=O)C(c2ccccc2[N+](=O)[O-])=C1Nc1ccc(O)c(Cl)c1`: the compound was called inactive in experiment [1], in [2] and in experiment [5]. Moreover, the Potency result in experiment [3], in experiment [8] and in experiment [4] was “inactive” in each case.
With `Cc1ccc(S(=O)(=O)NC(=O)NN2CC3CCCC3C2)cc1` (centres undefined), the Potency result in experiment [6], in [11] and in experiment [13] was “inactive” each time.
Take `O=C(O)c1cccnc1Nc1cccc(C(F)(F)F)c1`: the result in experiment [1], in [2] and in experiment [5] was inactive. In addition, the Potency entry in experiment [3], in experiment [7], in [11], in experiment [12], in [13] and in experiment [4] was “inactive” in each case.
As to `C[C@H](Cc1ccc(O)c(O)c1)[C@@H](C)Cc1ccc(O)c(O)c1`, the call in [1] and in experiment [5] was inactive. Besides, the Potency result in experiment [6], in [9] and in experiment [4] was “inactive” in each case. The Potency in experiment [3] is 25.1 µM (active); in experiment [10], 7.94 µM (active); in experiment [7], 6.31 µM (active); in experiment [15], 5.01 µM (active).
For the compound `O=c1ccc2ccc(O)c(O)c2o1`, the call in experiment [1] and in experiment [5] was inactive. The Potency entry in experiment [10], in [8] and in experiment [4] was “inactive” each time.
With `O=c1c(O)c(-c2ccc(O)cc2O)oc2cc(O)cc(O)c12`, the compound was classed as inactive in experiment [1] and in experiment [5]. The Potency result in experiment [3], in [7], in [11], in [13], in [9] and in experiment [4] was “inactive” each time.
For `COc1ccccc1N1CCN(CCN(C(=O)C2CCCCC2)c2ccccn2)CC1`, the result in [1], in experiment [2] and in experiment [5] was inactive. Also, the Potency in [6] is 3.98 µM (active). In addition, the Potency entry in experiment [10], in experiment [12], in [8] and in experiment [4] was “inactive” throughout.
